# Test results taken from PubChem BioAssay AID1159580 (chemical genetic matrix, 2015).
# Values joined by “and” are separate entries in the source; they are usually repeats but may differ in a detail not shown here. Identical values can stand only once. About 2,000 (36%) of roughly 5,500 compounds were called active. Not shown: some 18% with an inconclusive outcome. This is one part of the list. Values without a mark were called inactive. Rule as the data show it: active = normalized growth mostly below about 0.91 (no sharp cut-off); inconclusive = no clear call, values can overlap the other calls; inactive = mostly above about 0.92.
# Test: chemical genetic growth profiling, strain panel (AID 1159580);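 also: tested at 20 µM; growth read once vehicle control cultures reached saturation at 30 °C; 1 = growth at the plate median or of vehicle wells; lower values mean less growth of the strain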
# Conditions: growth OD
# [1] = S. cerevisiae deletion strains, locus YBR229C, strain ROT2, active compounds read low
# [2] = S. cerevisiae deletion strains, locus YDL101C, strain DUN1, active compounds read low
# [3] = S. cerevisiae deletion strains, locus YEL061C, strain CIN8, active compounds read low
# [4] = S. cerevisiae deletion strains, locus YGR078C, strain PAC10, active compounds read low
# [5] = S. cerevisiae deletion strains, locus YHR030C, strain SLT2, active compounds read low
# [6] = S. cerevisiae deletion strains, locus YJR043C, strain POL32, active compounds read low
# [7] = S. cerevisiae deletion strains, locus YLR039C, strain RIC1, active compounds read low
# [8] = S. cerevisiae deletion strains, locus YLR262C, strain YPT6, active compounds read low
# [9] = S. cerevisiae deletion strains, locus YMR307W, strain GAS1, active compounds read low
# [10] = S. cerevisiae deletion strains, locus YNL153C, strain GIM3, active compounds read low
# [11] = S. cerevisiae deletion strains, locus YPL055C, strain LGE1, active compounds read low
# [12] = S. cerevisiae deletion strains, locus YPL241C, strain CIN2, active compounds read low
compound,measurement,setting,value
CCc1ccccc1NC(C)=O,normalized growth,"S. cerevisiae deletion strains, locus YAL013W, strain DEP1, active compounds read low",1.04
same,normalized growth,[1],1
same,normalized growth,[2],1.01
same,normalized growth,"S. cerevisiae deletion strains, locus YDR150W, strain NUM1, active compounds read low",1.01
same,normalized growth,[3],1.02
same,normalized growth,[4],1
same,normalized growth,[5],1.08
same,normalized growth,"S. cerevisiae deletion strains, locus YHR087W, strain rtc3, active compounds read low",1.01
same,normalized growth,"S. cerevisiae deletion strains, locus YJL187C, strain SWE1, active compounds read low",1
same,normalized growth,[6],0.995
same,normalized growth,"S. cerevisiae deletion strains, locus YJR075W, strain HOC1, active compounds read low",0.997
same,normalized growth,[7],0.992
same,normalized growth,"S. cerevisiae deletion strains, locus YLR058C, strain SHM2 (second series), active compounds read low",0.997
same,normalized growth,"S. cerevisiae deletion strains, locus YLR085C, strain ARP6, active compounds read low",1.01
same,normalized growth,[8],1.06
same,normalized growth,"S. cerevisiae deletion strains, locus YML094W, strain GIM5, active compounds read low",1.03
same,normalized growth,"S. cerevisiae deletion strains, locus YMR219W, strain ESC1, active compounds read low",1.01
same,normalized growth,"S. cerevisiae deletion strains, locus YMR263W, strain SAP30, active compounds read low",0.998
same,normalized growth,[9],0.972
same,normalized growth,[10],1.01
same,normalized growth,"S. cerevisiae deletion strains, locus YNL298W, strain CLA4 (second series), active compounds read low",1.03
same,normalized growth,"S. cerevisiae deletion strains, locus YNL322C, strain KRE1, active compounds read low",0.993
same,normalized growth,"S. cerevisiae deletion strains, locus YNR030W, strain Alg12, active compounds read low",1.03
same,normalized growth,[11],0.901
same,normalized growth,[12],1.01
same,normalized growth,"S. cerevisiae deletion strains, locus YPR135W, strain CTF4, active compounds read low",1.24
same,normalized growth,"S. cerevisiae strains, strain wild type, active compounds read low",0.985
O=C(Nc1ccccc1)c1ccccc1O,normalized growth,"S. cerevisiae deletion strains, locus YBR021W, strain FUR4, active compounds read low",1.18 [resistant] (active)
same,normalized growth,[1],1.01
same,normalized growth,"S. cerevisiae deletion strains, locus YCL029C, strain bik1, active compounds read low",0.953
same,normalized growth,"S. cerevisiae deletion strains, locus YDL035C, strain GPR1, active compounds read low",0.954
same,normalized growth,"S. cerevisiae deletion strains, locus YDL074C, strain BRE1, active compounds read low",0.904
same,normalized growth,[2],0.956
same,normalized growth,"S. cerevisiae deletion strains, locus YDL185W, strain tfp1, active compounds read low",0.927
same,normalized growth,"S. cerevisiae deletion strains, locus YDL192W, strain arf1, active compounds read low",0.941
same,normalized growth,"S. cerevisiae deletion strains, locus YDR101C, strain arx1, active compounds read low",0.953
same,normalized growth,"S. cerevisiae deletion strains, locus YDR162C, strain NBP2, active compounds read low",0.963
same,normalized growth,"S. cerevisiae deletion strains, locus YDR318W, strain mcm21, active compounds read low",0.981
same,normalized growth,"S. cerevisiae deletion strains, locus YDR388W, active compounds read low",0.988
same,normalized growth,"S. cerevisiae deletion strains, locus YDR502C, strain sam2, active compounds read low",0.939
same,normalized growth,[3],0.995
same,normalized growth,"S. cerevisiae deletion strains, locus YER110C, active compounds read low",0.962
same,normalized growth,"S. cerevisiae deletion strains, locus YER155C, strain BEM2, active compounds read low",0.98
same,normalized growth,"S. cerevisiae deletion strains, locus YER167W, strain BCK2, active compounds read low",0.982
same,normalized growth,"S. cerevisiae deletion strains, locus YGL078C, strain dbp3, active compounds read low",0.943
same,normalized growth,"S. cerevisiae deletion strains, locus YGL086W, strain mad1, active compounds read low",0.966
same,normalized growth,"S. cerevisiae deletion strains, locus YGL248W, strain PDE1, active compounds read low",0.981
same,normalized growth,[4],0.94
same,normalized growth,"S. cerevisiae deletion strains, locus YGR135W, strain pre9, active compounds read low",0.944
same,normalized growth,"S. cerevisiae deletion strains, locus YGR229C, strain SMI1, active compounds read low",0.909
same,normalized growth,"S. cerevisiae deletion strains, locus YGR252W, strain gcn5, active compounds read low",0.847
same,normalized growth,[5],0.992 and 0.935
same,normalized growth,"S. cerevisiae deletion strains, locus YHR079C, strain IRE1 (second series), active compounds read low",0.979
same,normalized growth,"S. cerevisiae deletion strains, locus YHR079C, strain IRE1, active compounds read low",0.921
same,normalized growth,"S. cerevisiae deletion strains, locus YHR094C, strain hxt1, active compounds read low",0.989
same,normalized growth,"S. cerevisiae deletion strains, locus YHR129C, strain ARP1, active compounds read low",0.991
same,normalized growth,"S. cerevisiae deletion strains, locus YHR200W, strain rpn10, active compounds read low",0.963
same,normalized growth,"S. cerevisiae deletion strains, locus YIL066C, strain RNR3, active compounds read low",0.986
same,normalized growth,"S. cerevisiae deletion strains, locus YIL073C, strain SPO22, active compounds read low",0.874
same,normalized growth,"S. cerevisiae deletion strains, locus YIL125W, strain kgd1, active compounds read low",0.984
same,normalized growth,"S. cerevisiae deletion strains, locus YIR030C, strain dcg1, active compounds read low",0.976
same,normalized growth,"S. cerevisiae deletion strains, locus YJL095W, strain BCK1, active compounds read low",0.929 and 0.932
same,normalized growth,"S. cerevisiae deletion strains, locus YJL134W, strain LCB3, active compounds read low",0.987
same,normalized growth,"S. cerevisiae deletion strains, locus YJL168C, strain set2, active compounds read low",0.992
same,normalized growth,"S. cerevisiae deletion strains, locus YJL187C, strain SWE1 (second series), active compounds read low",0.941
same,normalized growth,[6],0.924
same,normalized growth,"S. cerevisiae deletion strains, locus YJR066W, strain TOR1, active compounds read low",0.901
same,normalized growth,"S. cerevisiae deletion strains, locus YKL009W, strain mrt4, active compounds read low",0.891
same,normalized growth,"S. cerevisiae deletion strains, locus YKL068W, active compounds read low",0.964
same,normalized growth,"S. cerevisiae deletion strains, locus YKL085W, strain MDH1 (second series), active compounds read low",0.98
same,normalized growth,"S. cerevisiae deletion strains, locus YKL085W, strain MDH1, active compounds read low",0.98
same,normalized growth,"S. cerevisiae deletion strains, locus YKR001C, strain vps1, active compounds read low",0.897 (active)
same,normalized growth,[7],0.949
same,normalized growth,"S. cerevisiae deletion strains, locus YLR058C, strain SHM2, active compounds read low",0.99
same,normalized growth,"S. cerevisiae deletion strains, locus YLR102C, strain apc9, active compounds read low",0.976
same,normalized growth,"S. cerevisiae deletion strains, locus YLR113W, strain HOG1, active compounds read low",0.791 (active)
same,normalized growth,[8],0.945
same,normalized growth,"S. cerevisiae deletion strains, locus YLR268W, strain sec22, active compounds read low",0.916
same,normalized growth,"S. cerevisiae deletion strains, locus YLR330W, strain CHS5, active compounds read low",0.983
same,normalized growth,"S. cerevisiae deletion strains, locus YLR342W, strain FKS1 (second series), active compounds read low",0.968
same,normalized growth,"S. cerevisiae deletion strains, locus YLR371W, strain rom2, active compounds read low",0.964
same,normalized growth,"S. cerevisiae deletion strains, locus YLR418C, strain cdc73, active compounds read low",0.934
same,normalized growth,"S. cerevisiae deletion strains, locus YML016C, strain PPZ1, active compounds read low",1
same,normalized growth,"S. cerevisiae deletion strains, locus YML032C, strain rad52, active compounds read low",0.98
same,normalized growth,"S. cerevisiae deletion strains, locus YML124C, strain tub3, active compounds read low",0.988
same,normalized growth,"S. cerevisiae deletion strains, locus YMR078C, strain ctf18, active compounds read low",0.956
same,normalized growth,"S. cerevisiae deletion strains, locus YMR223W, strain ubp8, active compounds read low",0.941
same,normalized growth,[9],0.986
same,normalized growth,"S. cerevisiae deletion strains, locus YNL067W, strain RPL9B, active compounds read low",0.9
same,normalized growth,[10],0.94
same,normalized growth,"S. cerevisiae deletion strains, locus YNL183C, strain NPR1, active compounds read low",0.885
same,normalized growth,"S. cerevisiae deletion strains, locus YNL233W, strain BNI4, active compounds read low",0.945
same,normalized growth,"S. cerevisiae deletion strains, locus YNL250W, strain rad50, active compounds read low",0.952
same,normalized growth,"S. cerevisiae deletion strains, locus YNL271C, strain bni1, active compounds read low",0.959
same,normalized growth,"S. cerevisiae deletion strains, locus YNL298W, strain CLA4, active compounds read low",0.971
same,normalized growth,"S. cerevisiae deletion strains, locus YNL307C, strain MCK1, active compounds read low",0.974
same,normalized growth,"S. cerevisiae deletion strains, locus YNR052C, strain pop2, active compounds read low",0.978
same,normalized growth,"S. cerevisiae deletion strains, locus YOL012C, strain htz1",1.23
same,normalized growth,"S. cerevisiae deletion strains, locus YOL147C, strain pex11, active compounds read low",0.987
same,normalized growth,"S. cerevisiae deletion strains, locus YOR061W, strain CKA2, active compounds read low",0.997
same,normalized growth,"S. cerevisiae deletion strains, locus YOR069W, strain VPS5, active compounds read low",0.995
same,normalized growth,"S. cerevisiae deletion strains, locus YOR136W, strain idh2, active compounds read low",0.983
same,normalized growth,"S. cerevisiae deletion strains, locus YOR144C, strain elg1, active compounds read low",0.994
same,normalized growth,"S. cerevisiae deletion strains, locus YOR184W, strain ser1, active compounds read low",0.861 (active)
same,normalized growth,"S. cerevisiae deletion strains, locus YOR231W, strain MKK1, active compounds read low",0.929
same,normalized growth,"S. cerevisiae deletion strains, locus YOR316C, strain cot1, active compounds read low",0.989
same,normalized growth,[11],0.921
same,normalized growth,[12],0.994
same,normalized growth,"S. cerevisiae deletion strains, locus YPL256C, strain CLN2, active compounds read low",0.901
same,normalized growth,"S. cerevisiae deletion strains, locus YPR119W, strain clb2, active compounds read low",0.98
same,normalized growth,"S. cerevisiae deletion strains, locus YPR141C, strain kar3, active compounds read low",0.969
same,normalized growth,"S. cerevisiae deletion strains, locus YPR163C, strain tif3, active compounds read low",0.982
same,normalized growth,"S. cerevisiae deletion strains, locus YPR167C, strain met16, active compounds read low",0.966
same,normalized growth,"S. cerevisiae deletion strains, strain wtn01, active compounds read low",0.907
